The text below walks through data of PubChem BioAssay (NCI).

Holding throughout (assay): NCI-60 one-dose screen, 48 h (100 = growth as untreated, 0 = no growth, -100 = all killed)
Holding throughout (conditions): 10 µM

Assay [1] relates to SR leukemia.
Assay [2] concerns RPMI-8226 leukemia.
Assay [3] concerns OVCAR-8 ovarian.
Assay [4] concerns OVCAR-5 ovarian.
Assay [5] has as its system OVCAR-4 ovarian.
Assay [6] has as its system SK-OV-3 ovarian.
The test system of assay [7] is IGROV1 ovarian.
For assay [8], the system named is OVCAR-3 ovarian.
Assay [9] deals with HS 578T breast.
Assay [10] has as its system NCI/ADR-RES ovarian.

About 83,000 compounds went through this panel and 20% of them were active in at least one assay; those are over-represented in the sample as a whole.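 Values shown are percent growth following 48 h exposure of cells in 96-well plates to a single concentration of compound; below 10 was considered active.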 Unmarked numbers belong to inactive results. Active and inactive are the calls of the source.

Consider `O=c1[nH]c2ccc(Cl)cc2cc1CSc1ccc(Nc2nccc(-c3ccc(Cl)cc3)n2)cc1`, for which the growth was 54.2% in assay [1]; 73% in assay [2]; -0.363% (active) in assay [3]; 81.3% in assay [4]; -59.9% (active) in assay [5]; 122% in [6]. For the same compound, the growth in assay [7] was 84.7%; in assay [8], -63.1% (active); in assay [9], 56.8%; in assay [10] it was 50.2%.
`COc1ccc(/C=C/C(=O)c2ccc(S(=O)(=O)NCCNc3nc(Nc4ccc(F)cc4)nc(N(C)C)n3)cc2)cc1`: the growth in assay [1] was 3.4% (active); in assay [2], 10.5%; in [3] it was 50.6%; in [4] it was 42.5%; in [5], 21.8%; in assay [6] it was 76%. Further, the growth in assay [7] is 43.6%; in [8], 15.7%; in [9] it was 39%; in assay [10], 28.1%.
For the compound `CN1CCCN(Cc2ccc(C(=O)Nc3cccc(Nc4ccc5c(O)cccc5n4)c3)cc2C(F)(F)F)CC1`, the growth in [1] is 11.4%; in [2], 2.61% (active); in assay [3] it was -22% (active); in assay [4], -82.1% (active); in assay [5] it was -43.5% (active); in assay [6], -58.9% (active). Also, the growth is -78.9% (active) in [7], -35.8% (active) in [8], -41.2% (active) in assay [9] and 37.7% in assay [10].
For `Cc1ccc2nc(-c3ccc(-c4nnc(SCC(=O)Nc5ccc(Cl)cc5)o4)cc3)[nH]c2c1`, the growth in assay [1] was 21.8%; in assay [2], 43.2%; in assay [3] it was -11.8% (active); in assay [4], 63.1%; in [5] it was 4.47% (active); in assay [6], 79.3%. In addition, the growth in assay [7] is 37.8%; in assay [8], 24%; in assay [9], 40.5%; in assay [10], 23.2%.
As to `CCOP(=O)(OCC)O[C@H]1CC[C@]2(C)[C@H]3CC[C@@H]4[C@@H]([C@](C)(O)CCC=C(C)C)CC[C@@]4(C)[C@]3(C)CC[C@H]2C1(C)C`, the growth in assay [1] was -7.18% (active); in [2], 2.3% (active); in assay [3], 32.9%; in assay [4] it was 44%; in assay [5], 38.8%; in assay [6], 37%. Besides, the growth in [7] is 55%; in assay [8] it was 11.1%; in assay [9] it was 11.4%; in assay [10], 36%.
For the compound `COc1ccc(C(=O)/C=C/c2cc(F)cc(C(F)(F)F)c2)cc1S(N)(=O)=O`, the growth was 3.04% (active) in [1]; 2.99% (active) in [2]; -44.1% (active) in [3]; -59.9% (active) in [4]; -98% (active) in [5]; 42.1% in assay [6]. Also, the growth in [7] was -53.6% (active); in assay [8] it was -95.3% (active); in assay [9], -25.7% (active); in [10], 5.77% (active).
Regarding `O=C(CSc1nnc(-c2ccc3nc(-c4ccccc4)[nH]c3c2)o1)Nc1ccc(Cl)cc1`, the growth is 29.1% in assay [1]; 29.6% in [2]; 21.2% in [3]; 65.1% in assay [4]; 61.9% in [5]; 55.9% in assay [6]. In addition, the growth was 52.6% in [7], 62.9% in assay [8], 16.7% in [9] and 38.5% in assay [10].
With `O=C(Cn1nc(-c2ccccc2)ccc1=O)NNC(=S)NC1CCCCC1`, the growth was 89.4% in assay [1]; 97% in assay [2]; 112% in [3]; 105% in assay [4]; 114% in assay [5]; 112% in assay [6]. For the same compound, the growth in assay [7] was 104%; in [8], 122%; in assay [9] it was 101%; in assay [10], 105%.
Consider `C/C(=N\N=C\c1ccc(N(C)C)cc1)c1ccc2c(c1)Nc1ccccc1S2`, for which the growth was 50% in [1]; 48.5% in assay [2]; 38.5% in assay [3]; 57.4% in [4]; 17.4% in assay [5]; 87.8% in [6]. For the same compound, the growth in assay [7] was 68.9%; in assay [8], 44.5%; in [9], 18.7%; in [10] it was 26.6%.
For `COc1ccc(NC(=O)Nc2ccc(OCC(=O)N=Nc3c(O)[nH]c4ccc([N+](=O)[O-])cc34)cc2)cc1`, the growth in assay [1] was 92.4%; in [2], 110%; in assay [3], 37.1%; in assay [4], 124%; in assay [5], 59.8%; in [6], 93.9%. Also, the growth was 92.6% in assay [7], 24.6% in [8], 39% in assay [9] and 91.1% in assay [10].
As to `Brc1ccc(N/N=C/c2c[nH]c3ccccc23)nc1`, the growth in [1] is 2.45% (active); in assay [2], 2.19% (active); in [3], 44.3%; in [4], 45.4%; in [5] it was 41.5%; in [6], 71%. Besides, the growth was 1.99% (active) in [7], 19.5% in [8], 51.7% in assay [9] and 5.81% (active) in assay [10].
As to `COc1ccc2ncc(C#Cc3cncc(C(=O)Nc4ccc(CN5CCN(C)CC5)c(C(F)(F)F)c4)c3)n2n1`, the growth in assay [1] was -26.3% (active); in assay [2], -26.3% (active); in assay [3], -49.2% (active); in [4] it was -94.5% (active); in assay [5], -75.2% (active); in [6], 49.8%. Besides, the growth is -76.1% (active) in [7], -93.2% (active) in assay [8], -2.29% (active) in assay [9] and -81.4% (active) in assay [10].
In the case of `COc1ccc(Nc2nc(N)n(Cc3cccc(Br)c3)n2)cc1`, the growth in assay [1] is 12.6%; in assay [2] it was 8.38% (active); in assay [3], 26.2%; in assay [4], 21.7%; in [5], 7.22% (active); in assay [6], 22.8%. In addition, the growth was 12% in assay [7], 19.6% in assay [8], -12.3% (active) in assay [9] and 2.23% (active) in assay [10].
